PubChem BioAssay AID743279 (National Center for Advancing Translational Sciences (NCATS), 2014)
Hit rate of the full screen: of about 360,000 compounds, about 17,000 (4.7%) were called active. Roughly 5% stayed inconclusive and do not appear here. The full list was thinned out, with actives kept by preference. Unmarked numbers belong to inactive results. No stated cut-off is given here; in the data, active means activity change below about -50%; inconclusive means mostly about -30% to -49%; inactive means weaker than that.

assay: qHTS for Inhibitors of Inflammasome Signaling: IL-1-beta AlphaLISA Primary Screen; settings: THP-1 LPS/ATP IL-1B secretion, 16 h; at 57.5 µM, stronger effect = lower value
In short: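 Secreted IL-1B measured by AlphaLISA bead assay after 16 h compound exposure of THP-1 cells; compounds (final up to 57.5 uM) added 1 h before LPS (250 ng/mL) and ATP (1.25 mM) stimulation; lower signal means less secretion.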
On the % scale 0 is the no-effect control and ±100 the full control effect.

Row | Structure (SMILES) | activity change
1 | CCC(C)Sc1nc(C)nc2c1c(=O)n(C)c(=O)n2C (stereo not given) | 11.7%
2 | CN1OC[C@@H]2CN(S(=O)(=O)c3cccc(C(F)(F)F)c3)[C@H](c3ccc(-c4cc5ccccc5o4)cc3)C[C@@H]21 | -0.573%
3 | CC1CCCC(NC(=O)COC(=O)c2ccccc2C(=O)N(C)C2CCCCC2)C1C (stereo not given) | -16.9%
4 | O=C(CC1SC(=Nc2ccccc2)N(Cc2ccccn2)C1=O)Nc1cccc(Cl)c1 (stereo not given) | -60.7% (active)
5 | Cc1ccccc1C1=N/C(=C/c2cccnc2)C(=O)O1 | 38.6%
6 | CCOC1=C2[C@H]([C@H]3C(=O)N(c4ccccc4)C(=O)[C@H]3C1)[C@@H](c1ccccc1)N(S(=O)(=O)c1ccc(C)cc1)[C@H]2c1ccccc1 | 21.6%
7 | CCCCC[C@@H]1C=C(C(=O)OCC)[C@H](c2ccccc2)N1S(=O)(=O)c1ccc(C)cc1 | 37.3%
8 | Cc1cc(N2CCN(C)CC2)nc2ccc(NC(=S)N3CCOCC3)cc12 | -0.695%
9 | Fc1ccc(Cn2nnnc2C(c2cccs2)N2CCCCCC2)cc1 (stereo not given) | -13.3%
10 | Cc1nnc(NC(=O)CSc2nc(C3CCCCC3)nc3ccccc23)s1 | -0.35%
11 | CCOc1ccc(CCNC(=O)CSc2cc(=O)n(C)c3ccc(Cl)cc23)cc1OCC | 15.4%
12 | CCN(Cc1ccncc1)C(=S)Nc1ccccc1C | 9.34%
13 | CCOC(=O)C1=C(C)c2ccccc2OC1(C)C(=O)OCC (stereo not given) | 41.5%
14 | CCOC(=O)c1ccc2[nH]c(C)c(CN3CCN(C)CC3)c(=O)c2c1 | 13.2%
15 | NS(=O)(=O)c1ccc(CNC(=O)c2cccc(S(=O)(=O)N3CCc4ccccc43)c2)cc1 | -11.1%
16 | CSc1ccc(CCNC(=O)CS(=O)(=O)Cc2nc(-c3ccccc3F)oc2C)cc1 | 9.85%
17 | CC(C)C1C(=O)N(Cc2cn(CCC3OCCO3)nn2)CCS(=O)(=O)N1Cc1ccc(-c2ccccc2C(F)(F)F)cc1 (stereo not given) | -17.2%
18 | Cc1ccc(S(=O)(=O)N2CCN(C(=O)COC(=O)c3c(C)cc(C)cc3C)CC2)c(C)c1 | -9.93%
19 | CC1=CC(C)(C)Nc2ccc(OC(=O)CN3C(=O)C4CCCCC4C3=O)cc21 (stereo not given) | -97.6% (active)
20 | CCN1CCN(C(=O)N(Cc2ccc(Cl)cc2)S(=O)(=O)c2ccc(C)cc2)CC1 | -3.62%
21 | COc1ccc(-c2csc(C(O)c3cccc(Cl)c3)n2)cn1 (stereo not given) | -7.83%
22 | COc1ccc(-n2cnc3cc(NCc4ccco4)ccc32)cc1 | -17.9%
23 | O=C(COC(=O)Cn1cnc2ccccc2c1=O)NCc1ccccc1Cl | 12.2%

Row | Structure (SMILES) | activity change
24 | O=C(CN1CCCCCC1)Nc1ccc(S(=O)(=O)N2CCCCC2)cc1 | -59.2% (active)
25 | Cc1csc(NC(=O)C2=COCCO2)n1 | -3.32%
26 | CC1(C)CC(=O)C2=C(C1)N=C1SCCC(=O)N1C2c1ccc(C(F)(F)F)cc1 (stereo not given) | 0.519%
27 | COc1cccc(/C(C)=N/Nc2ncc(Cl)cc2Cl)c1 | -80.6% (active)
28 | CN(C)CCNC(=O)c1ccc(-c2cn3c(-c4ccc(Oc5ccccc5)cc4)cnc3cn2)cc1 | -66.3% (active)
29 | Oc1cc2c(cc1O)CN(C(=S)NCCc1ccc(Cl)cc1)CCC2 | -66.9% (active)
30 | CCCCc1ccc(S(=O)(=O)NC(=O)C2(C)CCN2C(=O)c2ccccc2)cc1 (stereo not given) | 48.7%
31 | CC(=O)Nc1ccc(Nc2cc(C)nc(Nc3ccc(NC(C)=O)cc3)n2)cc1 | 0.0358%
32 | O=C(Nc1ccccc1)Oc1cccc2cccnc12 | -91.6% (active)
33 | O=C(c1ccc(OC2CCN(C/C=C/c3ccc(F)cc3)CC2)cc1)N1CCCCC1 | -63.7% (active)
34 | C=CCCC(=O)N1C[C@H]2CON(C)[C@H]2C[C@H]1c1cccc(Nc2ccccc2)c1 | -2.63%
35 | Cc1ccccc1C(OCCN(C)C)C1CCCCC1 (stereo not given) | -55.7% (active)
36 | CCOC(=O)N1CCN(C(=O)C[C@@H]2C[C@@]3(C(=O)OC)CCCCC=C3N(CCC3=CCCCC3)C2=O)CC1 | -20.9%
37 | Cc1nccn1-c1ccc(NC(=O)[C@H]2O[C@@H](n3ccc(=O)[nH]c3=O)[C@H](O)[C@@H]2O)cc1 | 20.2%
38 | Cc1ccccc1NC(=O)CSC(=O)c1ccccc1 | 22.2%
39 | CC(C)C(=O)NC(NC(=S)NC1CCS(=O)(=O)C1)C(Cl)(Cl)Cl (stereo not given) | 15.4%
40 | COc1cc(C(=O)NNC(=O)CN2C(=O)NC3(CCCC3)C2=O)cc(OC)c1OC | -7.47%
41 | CCOC(=O)C1(CCOC)CCN(Cc2cc3ccccc3s2)CC1 | -8.97%
42 | CC(=O)Nc1ccc(C=Cc2ccc([N+](=O)[O-])cc2)cc1 | -18.6%
43 | Cc1ccc(-c2cc(C(=O)NC3CCN(Cc4ccccc4)CC3)c3ccccc3n2)cc1 | -4.22%
44 | O=C(Nc1cccc(O)c1)c1ccc(C(=O)c2ccccc2)o1 | -53.4% (active)
45 | COc1ccc2c(c1)C(=O)CC(c1ccccc1)O2 (stereo not given) | -12.1%
